According to PubChem BioAssay (NCI):
Compounds without any hit were thinned out: in the full panel of roughly 79,000, 15% have a hit. Active and inactive are the calls of the source. No stated cut-off is given here; in the data, active means growth inhibition above about 70%; inactive means the rest. Where a SMILES comes first, the peptide text is derived from it. The star is where a group is joined. Myristoyl = CCCCCCCCCCCCCC(=O)*

How the values were obtained:
[1] = NCI Yeast Anticancer Drug Screen. Data for the rad50 strain (AID 155);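 further: 0% = growth of vehicle-only cultures of the same strain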; settings: S. cerevisiae rad50 strain growth inhibition; at 50.0 µM; hits give high values
Procedure, shortened: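 Growth of the mutant yeast was measured after compound exposure and referenced to vehicle-treated cultures.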

[2] = NCI Yeast Anticancer Drug Screen. Data for the mec2-1 strain (AID 157); settings: S. cerevisiae mec2-1 strain, at 50.0 µM, hits give high values
Procedure, shortened: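 Compounds were applied to mec2-1 yeast cells. Their growth was then compared with that of vehicle-treated cultures to give growth inhibition.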

[3] = NCI Yeast Anticancer Drug Screen. Data for the sgs1 mgt1 strain (AID 161);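 further: 0% = growth of cultures given vehicle only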; settings: S. cerevisiae sgs1 mgt1 strain, at 50.0 µM, hits give high values
Procedure, shortened: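 This yeast growth screen uses a strain with defined DNA-repair lesions; compound-treated growth is compared with vehicle-treated growth.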

[4] = NCI Yeast Anticancer Drug Screen. Data for the cln2 rad14 strain (AID 165);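 further: 0% = growth equal to vehicle treated cultures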; settings: S. cerevisiae cln2 rad14 strain, at 50.0 µM, hits give high values
Procedure, shortened: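 Strain: cln2 rad14 yeast, altered in cell cycle control and DNA damage repair. Read-out: growth inhibition vs vehicle.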

[5] = NCI Yeast Anticancer Drug Screen. Data for the bub3 strain (AID 167); settings: S. cerevisiae bub3 mutant strain, at 50.0 µM, hits give high values
Procedure, shortened: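 Whole-cell yeast assay. The mutant strain was incubated with compounds, and growth inhibition was determined by comparison with vehicle-treated cells.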

[6] = NCI Yeast Anticancer Drug Screen. Data for the mlh1 rad18 strain (AID 175); settings: S. cerevisiae mlh1 rad18 strain growth inhibition; at 50.0 µM; hits give high values
Procedure, shortened: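 A repair-deficient yeast strain is exposed to test compound, and growth is scored relative to vehicle-treated controls.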

Measured: growth inhibition

CC(=O)NC(Cc1ccccc1)C(=O)NN (stereo not given)
inactive: [1] 7.15% | [2] -8.3% | [3] -11.2% | [4] -0.35% | [5] -6.55% | [6] -22.3%

COc1cc(O)c2c(c1)C(=O)c1cc3c(c(O)c1C2=O)C(O)C(OC)C(C)(O)C3O (stereo not given)
active: [1] 72.5% | [3] 72%
inactive: [2] 54.3% | [4] 42.6% | [5] 64.8% | [6] 68.2%

O=C1C=Cc2ccccc2/C1=C/c1nc(-c2ccc(Cl)cc2)oc1O
inactive: [1] -3.2% | [2] 7.05% | [3] -8.75% | [4] -1.2% | [5] 6.9% | [6] -13.3%

CCOC(=O)CCC(NC1=C(Cl)C(=O)c2ccccc2C1=O)C(=O)O (stereo not given)
inactive: [1] 12.2% | [2] 2.15% | [3] 20.4% | [4] -63.1% | [5] 0.15% | [6] 24.9%

CCc1nc(=S)c2cnn(-c3ccccc3)c2[nH]1
inactive: [1] 16.4% | [2] 1.1% | [3] 11.2% | [4] -33.5% | [5] 8.05% | [6] 23.6%

Cc1nnc2n(c1=O)CCCN2C
inactive: [1] -0.35% | [2] 6.2% | [3] 11.6% | [4] -11.8% | [5] 15.8% | [6] 13.4%

CSc1c(S(C)=O)[nH]c2cc(Br)cc(Br)c12 (stereo not given)
active: [1] 84.2% | [2] 89.3% | [3] 88.7% | [4] 71.6% | [5] 89.4% | [6] 85.2%

N#C/C(=C(/Cc1ccc(F)cc1)NP(=O)(c1ccccc1)c1ccccc1)c1ccc(F)cc1
inactive: [1] 10.9% | [2] -3.7% | [3] -10.4% | [4] 0.8% | [5] 2.6% | [6] -2.35%

CC1=NN(C(=O)CC(=O)Nc2cccc(C)c2)C(=O)C1N=Nc1ccc(C(=O)O)cc1 (stereo not given)
inactive: [1] -33.9% | [2] 5.95% | [3] 12.6% | [4] -11.7% | [5] -2.7% | [6] 25.9%

Cc1nc2cc(N)c(Cl)cc2[nH]1
inactive: [1] -6.5% | [2] 14.8% | [3] 9.95% | [4] -7.15% | [5] 10.5% | [6] -0.6%

CC(C)C(C(=O)O)N1C(=O)c2ccccc2C1=O (stereo not given)
inactive: [1] -16.2% | [2] -1.5% | [3] -12.2% | [4] -31.6% | [5] -16.1% | [6] -4.15%

c1ccc2c(c1)oc1cc3c(cc12)n1nnnc1c1cccn31
inactive: [1] 9% | [2] -1.25% | [3] -3.45% | [4] 16.4% | [5] 4.6% | [6] -7.8%

O=C(Cl)C1CC=C2c3ccccc3CCC2C1C(=O)Cl (stereo not given)
inactive: [1] 0.85% | [2] 19.1% | [3] 8.1% | [4] -3.05% | [5] 15.1% | [6] -5.5%

CS(=O)(=O)N1COC(=O)[C@@H]1c1ccccc1
inactive: [1] 1.25% | [2] 25.4% | [3] 7% | [4] -3% | [5] 11.2% | [6] 3.05%

CO/C=C(/C#N)S(=O)(=O)/C(C#N)=C/OC
inactive: [1] 32.5% | [2] 37.3% | [3] 34% | [4] 4.65% | [5] 24.9% | [6] 15.9%

Cc1nc(C(N)=S)sc1C(=O)/C=C/c1c(O)ccc2ccccc12
inactive: [1] 49.4% | [2] 9.55% | [3] 33.4% | [4] 23.8% | [5] 31.1% | [6] 40.3%

COSCCCC(C)=O
inactive: [1] 25.5% | [2] 4% | [3] -5.15% | [4] 13.8% | [5] 6.55% | [6] 13.8%

COc1cc(C(=O)NC(=S)NC2CCCCCCCCCCC2)cc(OC)c1OC
inactive: [1] 8.1% | [2] -15.3% | [3] 7.25% | [4] 1.65% | [5] 6.05% | [6] 4.6%

Cc1cnc(N/N=C/c2c(CO)cnc(C)c2O)s1
inactive: [1] 20.6% | [2] 9.85% | [3] 7.25% | [4] 11.6% | [5] 2.75% | [6] 23.6%

CC1C2CC(CC(=O)N2)C1(C)C (stereo not given)
inactive: [1] 15.6% | [2] 21.6% | [3] 21.7% | [4] 15.1% | [5] 11.2% | [6] 13.6%

CC(C)CCCC(C)C1CCC2(C)C3=C(CCC12C)C1(C)Cc2nonc2C(C)(C)C1CC3 (stereo not given)
inactive: [1] 20.9% | [2] 3.35% | [3] 3.3% | [4] 14.9% | [5] 0.55% | [6] 11.3%

NNC(=O)C(=O)N/N=C1\CCC(=O)CC1C(=O)CCC(=O)Nc1ccc(Cl)cc1 (stereo not given)
inactive: [1] 10.3% | [2] 1.05% | [3] -16.6% | [4] -9.35% | [5] -0.8% | [6] -17.5%

O=[N+]([O-])c1ccc(S(=O)(=O)N/N=C\c2cc([N+](=O)[O-])ccc2O)cc1
inactive: [1] 11.8% | [2] -1.4% | [3] 11.2% | [4] -35.2% | [5] 1.55% | [6] 26.6%

CC[C@]12C=CCN3CCC4(c5cc([C@@]6(C(=O)OC)CC7CN(CCc8c6[nH]c6ccccc86)C[C@@H]6CCC[C@H]76)c(OC)cc5N(C)C4[C@](O)(C(=O)OC)C1OC(C)=O)C32 (stereo not given in full)
inactive: [1] -9.2% | [2] 3.8% | [3] -30.6% | [4] -22.1% | [5] -45% | [6] 9.3%

Cc1cccc2c(/C=C/c3ccc(N(C)C)cc3)ccnc12
inactive: [1] -11.6% | [2] -8% | [3] -3.95% | [4] -22.2% | [5] 2.85% | [6] -11.4%

CC(Cc1nc2ccccc2[nH]1)Cc1nc2ccccc2[nH]1
inactive: [1] -7% | [2] 17.4% | [3] 7.1% | [4] 21.4% | [5] 2.3% | [6] 15.6%

O=C(O)c1cccc2ccc3cccc(C(=O)O)c3c12
inactive: [1] -5.35% | [2] -6.05% | [3] -0.45% | [4] -74.8% | [5] 2% | [6] -17.2%

CC(C)(C)NC(=O)Oc1ccc(-c2ccccc2)cc1Cl
active: [1] 98.8% | [2] 99.5% | [3] 99.2% | [4] 98.3% | [5] 99.3% | [6] 99.3%

O=C(O)CCc1ccc2c(c1)CC1(Cc3ccccc3C1)C2
inactive: [1] 26.1% | [2] 41.8% | [3] 61.2% | [4] 52.6% | [5] 48.1% | [6] 64%

CC1CC(C)(C)C(C[NH-])C1[NH-].[Cl][Pt+2][Cl] (stereo not given)
inactive: [1] 23.8% | [2] 20.5% | [3] 34.3% | [4] 24.1% | [5] 28.9% | [6] 28.1%

CC(C)OC(=O)Oc1ccccc1Cl
inactive: [1] -18.5% | [2] -21.1% | [3] -13.6% | [4] -6.9% | [5] -3.35% | [6] -22.4%

C=C/C=N/Nc1ccc([N+](=O)[O-])cc1[N+](=O)[O-]
inactive: [1] 2.5% | [2] 5.4% | [3] 2.2% | [4] 5.9% | [5] 2.4% | [6] -1.35%

CC(NNC(=S)N1CCCCCC1)c1cccc[n+]1[O-] (stereo not given)
inactive: [2] 8.3% | [5] 14.3% | [6] 33.6%
active: [1] 97.4% | [3] 96.5% | [4] 97.6%

Cc1c(O)c(=O)ccn1CCN
inactive: [1] 5.65% | [2] -8.35% | [3] 2.6% | [4] -34% | [5] -9.7% | [6] 5.8%

O=C(NC1c2ccccc2Oc2ccccc21)OCCCCl
inactive: [1] -11.2% | [2] -3.1% | [3] 2.15% | [4] -7.05% | [5] 7.8% | [6] -5.1%

CC1=C/C(=N\NC(N)=S)C(C(O)(C(F)(F)F)C(F)(F)F)C(C)(C)C1 (stereo not given)
inactive: [1] 65.9% | [2] 30.6% | [3] 47% | [4] 20.2% | [5] 41.5% | [6] 59.8%

Nc1cc(=O)n(C2OC(CO)C(O)C2O)cn1 (stereo not given)
inactive: [1] 6.85% | [2] -8.35% | [3] -0.3% | [4] -39.4% | [5] -19.4% | [6] 8.05%

CCCCCCCCCCCCCC(=O)NCC(=O)NC(C)C(=O)NC(CCCNC(=N)N)C(=O)NC(C)C(=O)NC(CO)C(=O)NC(C(=O)NC(CC(C)C)C(=O)NC(CO)C(=O)NCC(=O)NCC(=O)NC(CCC(=O)O)C(=O)NC(CC(C)C)C(=O)NC(CC(=O)O)C(=O)NC(CCCNC(=N)N)C(=O)NC(Cc1c[nH]c2ccccc12)C(=O)NC(Cc1ccc(O)cc1)C(N)=O)C(C)C (stereo not given) (Myristoyl-GARASVLSGGELDRWY-NH2; configuration not given here)
inactive: [1] -4% | [2] -6.9% | [3] -12.7% | [4] 8.8% | [5] -40.4% | [6] -6.5%

O=C(c1ccc(Cl)c(Cl)c1)n1c2ccccc2c2ccccc21
inactive: [1] -0.65% | [2] -47.5% | [3] -12.3% | [4] 3.8% | [5] -4.1% | [6] 2.4%

CN(C(=O)C1(C(=O)C=[N+]=[N-])CC1)c1ccccc1
inactive: [1] -3.8% | [2] -4.4% | [3] -14.8% | [4] 1.3% | [5] -2.55% | [6] 7.3%
